According to PubChem BioAssay AID720575 (National Center for Advancing Translational Sciences (NCATS), 2013):
This is one part of the list. Entries that show only a call come without a potency. Inconclusive results are not listed. Active and inactive are the calls of the source. Calls come from the whole dose curve; as a rule, active = well fitted inhibition curve with a large enough effect; inconclusive = small, poorly fitted or top-dose-only effect; inactive = no such curve, though single readings can be large or run the other way.

Assay: qHTS Assay for Inhibitors of Hepatitis C Virus (HCV): Confirmation Assay for Cherry-picked Compounds
Conditions: Potency: inhibition
Excerpt: Hepatitis C virus (HCV) infects about 200 million people in the world. Many infected people progress to chronic liver disease including cirrhosis with a risk of developing liver cancer. To date, there is no effective vaccine for hepatitis C. Current therapy based on interferon is only effective in about half of the patients and is associated with significant adverse effects. The fraction of people with HCV who can complete a successful treatment is estimated to be no more than 10 percent. Recent development of direct-acting antivirals against HCV, such as protease and polymerase inhibitors, is promising but still requires combination with peginterferon and ribavirin for maximal efficacy. In addition, these agents are associated with high rate of resistance and many have significant side effects. Due to the lack of a culture system for infectious HCV, the search for new HCV drugs has been greatly hampered. […] High-throughput screening (HTS) with an infectious HCV system would cover the complete spectrum of potentially druggable targets in all stages of HCV lifecycle, and would have more biological relevance than other cell-based assays. […]
Cells were plated in a 1536-wel tissue culture grade plates at a final concentration of 1,000 cells/well (3 uL volume). […] The luciferase activity was read for 15 sec using the PerkinElmenr ViewLux plate reader.
Note: nearly all actives have a fitted effect of over 80% in size.

| Structure (SMILES) | Potency |
| --- | --- |
| CC[N+]1(C)CCCC(OC(=O)C(O)(c2ccccc2)c2ccccc2)C1 (configuration not stated) | inactive |
| CC1=CC(=Cc2sc3ccccc3[n+]2C)C=C(C)O1 | 4.99 µM (active) |
